A selection: hits, their analogues and other compounds. The true share with any hit is near 1.6%.
Peg3 imprint: genomic imprint erasure induction. mouse ES Peg3-LacZ reporter, beta-gal luminescence, 40 h. actives 0.02% (n = 110,000). AID 1948. Potency, µM (series often up to 60.7 µM), for the others: at the highest dose activity change, positive = activation, hits mostly activators
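Each well holds 300 Peg3LacZ-Neo (maternal) female ES cells incubated 40 h at 37C, 5% CO2. LacZ is measured by BetaGlo luminescence, with AC50 and maximum efficacy derived from dose-response curves.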
p53ts 39C kill: cytotoxicity in p53ts cells at nonpermissive temperature; H1299-p53A138V viability at 39C, ATP luminescence, 24 h; Potency, µM (doses to about 46.1 µM), inactives show top-dose activity change, negative = cell killing, most hits filed as cytotoxic; actives 1.5% (n = 130,000); further: on the % scale 0 is the no-effect control and ±100 the full control effect; nearly all actives have a fitted effect of over 55% in size
p53ts 32C kill: p53ts cell cytotoxicity, permissive temperature. H1299-p53A138V at 32C, ATP luminescence viability, 24 h. Potency, µM (series often up to 46.1 µM), inactives show at the highest dose activity change, negative = cytotoxicity, most hits filed as cytotoxic. actives 0.93% (n = 130,000);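 further: 0% = DMSO and -100% = full killing by reference compound; nearly all actives have a fitted effect of over 55% in size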
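Cells: H1299 p53ts (A138V), 600/well, pre-incubated 16–30 h at 37C. Cpd up to 46 uM, 24 h, 32C. Readout: ATPlite luminescence, 20 min RT. Normalization: DMSO vs tamoxifen 100 uM. AC50 by Hill equation.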
Starred values were filed as active, the others as inactive; ? = inconclusive; nt = no result shown; [ ] = another dose, or the depositor's remark. The call rests on the fitted dose curve; in most records, active means well fitted curve in the direction sought with a large enough effect; inconclusive means small, poorly fitted or top-dose-only effect, or another doubt; inactive means no such curve, though single readings can be large; an effect the other way counts as inactive or inconclusive. Potency means the concentration at half of the fitted maximal effect.

SMILES	Peg3 imprint	p53ts 39C kill	p53ts 32C kill
Cc1nc2cc(NCc3nc4ccccc4n3Cc3ccccc3)ccc2n1C	nt	2µM*	4µM*
Cc1cccc(N2CCN(C(=O)c3cccn3-c3nnc(N4CCCCC4)s3)CC2)c1C	-15%[10.9 µM]	7%	-2%
Oc1ccc(O)cc1	10µM*	12%	-2%
CCOC(=O)c1sc(NC(=O)/C=C/c2ccc(OCC)cc2)c(C(=O)OCC)c1C	-16%[10.9 µM]	2%	13%
CCOc1ccc(-n2c(=O)c3c4c(sc3n(Cc3cccc(C)c3)c2=O)CCCC4)cc1	-6%[10.9 µM]	?	3%
CCN1CCN(C(c2ccccc2Cl)c2c(O)cc(C)n(Cc3ccco3)c2=O)CC1 (centres undefined)	12%[10.9 µM]	-3%	0%
CCn1c(C)nc2cc(C(=O)OC(C(F)(F)C(F)F)C(F)(F)C(F)F)ccc21	-13%	-26%	-10%
Cc1nc(NC(=O)c2cc3c(s2)CCCCC3)sc1C(=O)N(C)C	1%	-23%	-14%
CCN1CCCC1Cn1c(-c2ccccc2)nc2c(N(CCOC)CCOC)nc(C)nc21 (centres undefined)	-1%	-13%	2%
COc1ccc(-c2nc3ccccc3n2Cc2ccc(Cl)cc2)cc1	?	38%	-7%
Cc1ccc2nc(-c3ccc(NC(=O)c4ccc(N)cc4)c(S(=O)(=O)O)c3)sc2c1	-4%[10.9 µM]	-24%[9.22 µM]	-9%[9.22 µM]
CC1=C(C(=O)Nc2ccc(C)cc2C)C(c2ccc([N+](=O)[O-])cc2)n2ncc(C(=O)Nc3ccc(F)cc3)c2N1 (centres undefined)	2%[10.9 µM]	14%	2%
Cc1ccc2nc(-c3ccccc3)cn2c1	-93%	0.63µM*	0.5µM*
CCOc1cccc(C2c3c(-c4cc(C)ccc4O)n[nH]c3C(=O)N2Cc2ccco2)c1 (centres undefined)	13%[10.9 µM]	?	37%
COc1cc(NC(=O)CCS(=O)(=O)c2nc(-c3cccs3)cc(C(F)(F)F)n2)cc(OC)c1OC	-8%[10.9 µM]	13µM*	-19%
CC(C)(C)c1ccc(C(=O)Nc2cc(-c3nc4ccccc4o3)ccc2Cl)cc1	-17%[10.9 µM]	4%	-11%
COc1ccc(C(=O)Nc2nc(C)c(C(=O)N(C)C)s2)cc1OC	-46%	-20%	13µM*
COc1ccc(-c2cc(C(=O)NCCc3ccccc3)c3c(-c4ccc(Cl)cc4)[nH]nc3n2)cc1	-27%[10.9 µM]	13µM*	13µM*
CCOc1ccc(-c2cn3nc(CC(C)C)sc3n2)cc1	-7%[10.9 µM]	?	?
Cc1oc2c(c1C(=O)Nc1ccc(OC(F)(F)F)cc1)C1=NCCN1C=N2	-6%[10.9 µM]	-17%	-2%
CC(=O)N1CCCC1c1nc2ccccc2n1Cc1cccc(C)c1 (centres undefined)	-4%[10.9 µM]	0%	-6%
CCOCCCn1c(=N)c(C(=O)NC2CCCC2)cc2c(=O)n3cccc(C)c3nc21	-11%[10.9 µM]	1%	-5%
COc1ccccc1-c1nc2cc3ccccc3cc2nc1-c1ccccc1OC	nt	-8%	nt
CC(NC(=O)Cn1ccc2cc(S(=O)(=O)N3CCCCCC3)ccc21)c1ccccc1 (centres undefined)	4%[10.9 µM]	-13%	-10%
[O-][N+]1=c2ccc(Nc3ccccc3)cc2=NC12CCCCC2	10%	20µM*	5µM*
SMILES	Peg3 imprint	p53ts 39C kill	p53ts 32C kill
CCCSc1ncc(Cl)c(C(=O)NCc2ccc(C)cc2)n1	-10%[10.9 µM]	-23%	9%
COc1ccc2[nH]cc(CCNc3ncncc3-c3ccc4c(c3)OCO4)c2c1	-17%	-11%	5%
Cc1ccc(CNCc2c(C(=O)O)n(Cc3ccc(C)cc3)c3cc(C)ccc23)cc1	-15%[10.9 µM]	?	?
Cc1ccc(/C=C(\C#N)c2nc(-c3ccc(-c4ccccc4)cc3)cs2)cc1	3%[10.9 µM]	9%	0%
N#C/C(=C\c1ccc(O)c(O)c1)C(=O)NCCCCc1ccccc1	-22%	-14%	-28%
Cc1ccc(CN2CCSc3ccc(C(=O)N4CCN(c5cc(C)ccc5C)CC4)cc32)cc1	-17%[10.9 µM]	-3%	1%
Cc1nc(NC(=O)c2ccc(Br)s2)sc1C(=O)N(C)C	-48%	?	13µM*
CCC1CCCCN1CCCNC(=O)c1cc2c(=O)n(CC)c3ccccc3c2s1 (centres undefined)	-12%[10.9 µM]	-16%	6%
CCn1ccc2cc(S(=O)(=O)N3CCCN(C(=O)NCCOC)CC3)ccc21	-17%[10.9 µM]	9%	-1%
Cc1cc(Cl)ccc1NC(=O)c1cc2ccccn2n1	-17%[10.9 µM]	5µM*	10µM*
Cc1ccnc(NC(=O)/C=C/c2cccs2)c1	nt	7.1µM*	nt
C=CCc1cccc2cc(-c3nc4ccc(C(=O)O)cc4[nH]3)c(=O)oc12	-63%[10.9 µM]	?	?
Cc1cc(C)cc(NC(=O)CSc2oc(-c3ccco3)nc2S(=O)(=O)c2ccc(Cl)cc2)c1	-29%[10.9 µM]	6.3µM*	10µM*
CC(C)c1ccccc1S(=O)(=O)c1cc(N)c2ncccc2c1[N+](=O)[O-]	-22%	3.2µM*	11%
